Screening data as filed in PubChem.
An excerpt weighted towards active compounds, which were near 17% of everything screened.
DT40 TDP1 no CPT: qHTS for Inhibitors of human tyrosyl-DNA phosphodiesterase 1 (TDP1): qHTS in cells in absence of CPT; hit rate 15% among 420,000; DT40 Tdp1-/- hTDP1 cells, no CPT, ATP luminescence, 48 h; AID 686978, 2013; Potency, µM (top dose mostly 46.2 µM), for the others: at the top dose activity change, negative = growth inhibition, usual class: inhibitors; further: on the % scale 0 is the no-effect control and ±100 the full control effect; nearly all actives have a fitted effect of over 55% in size
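Camptothecin absent (DMSO only). Human TDP1-complemented DT40 knockout cells, 400 cells/well, 37 °C for minimum 48 hr; ATP measured via CellTiter-Glo, 30 min dark incubation, luminescence.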
ClpP mod: qHTS Assay for Activators of ClpP; ATP-dependent Clp protease proteolytic subunit (Bacillus subtilis (strain 168)), P80244; purified B. subtilis ClpP, FRET peptide cleavage, 20 min; Potency, µM (top dose mostly 57.5 µM), for inactives: top-dose activity change, negative = active; hit rate 1.9% among 340,000; active means well fitted falling curve with a large enough effect; inconclusive means small, poorly fitted or top-dose-only effect; inactive means no such curve, though single readings can be large or run the other way; further: the source files actives as falling curves though it sought activators and does not explain the sign; nearly all actives have a fitted effect of over 65% in size
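Purified B. subtilis ClpP, 10 microg/mL final in Tris/HCl pH8 with KCl, BSA, glycerol and Tween-20, cleaved an Abz/nitrotyrosine-quenched decapeptide. Fluorescence (ex 320, em 430) was read at 0 and 20 min at room temperature. Delta was normalized to 5.8 microM ADEP and DMSO/no-enzyme controls.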
TDP1 inh: TDP1 (human) enzyme inhibition; Potency, µM (top dose mostly 130 µM), for the others: top-dose activity change, negative = inhibition, actives largely listed as inhibitors; recombinant TDP1, AlphaScreen DNA substrate cleavage; Q9NUW8; hit rate 0.28% among 350,000; further: on the % scale 0 is the no-effect control and ±100 the full control effect; nearly all actives have a fitted effect of over 40% in size
Target sequence (Q9NUW8 whole entry, looked up): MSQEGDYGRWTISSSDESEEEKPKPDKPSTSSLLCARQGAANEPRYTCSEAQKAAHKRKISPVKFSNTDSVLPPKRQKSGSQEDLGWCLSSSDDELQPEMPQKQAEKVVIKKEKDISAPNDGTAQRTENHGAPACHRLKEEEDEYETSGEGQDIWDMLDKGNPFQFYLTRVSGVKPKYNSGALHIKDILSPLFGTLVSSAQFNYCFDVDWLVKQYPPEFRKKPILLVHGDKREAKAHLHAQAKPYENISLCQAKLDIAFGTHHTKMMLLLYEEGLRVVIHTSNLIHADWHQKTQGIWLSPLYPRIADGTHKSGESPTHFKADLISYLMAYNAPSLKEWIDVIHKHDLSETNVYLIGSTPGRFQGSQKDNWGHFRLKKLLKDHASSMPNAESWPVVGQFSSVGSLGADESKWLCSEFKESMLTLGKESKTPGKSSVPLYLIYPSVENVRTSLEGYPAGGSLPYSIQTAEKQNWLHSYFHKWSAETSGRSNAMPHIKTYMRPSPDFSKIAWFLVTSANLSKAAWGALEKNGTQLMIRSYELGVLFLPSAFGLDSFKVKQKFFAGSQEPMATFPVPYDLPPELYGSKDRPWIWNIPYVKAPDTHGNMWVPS
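Recombinant E. coli-expressed Tdp1 (1 nM) preincubated with compound 15 min at RT, then 5'-biotin/3'-phosphotyrosine-FITC DNA substrate (15 nM) added for 5 min. AlphaScreen beads (10 ug/ml) added, 10 min RT; tyrosine-FITC cleavage read as signal loss.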
DT40 TDP1 CPT: growth inhibition of DT40 Tdp1-/-;hTDP1 cells with camptothecin (screen for TDP1 inhibitors); hit rate 12% among 420,000; chicken DT40 Tdp1-/-;hTDP1 cells + 20 nM CPT, ATP luminescence, 48 h; Potency, µM (highest dose often 46.2 µM), inactives show at the top dose activity change, negative = growth inhibition, hits mostly inhibitors; AID 686979; further: on the % scale 0 is the no-effect control and ±100 the full control effect; nearly all actives have a fitted effect of over 55% in size
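Cell growth measured by CellTiter-Glo luminescence after a minimum 48 h, 37 C compound exposure with 20 nM CPT in Tdp1-knockout DT40 cells stably expressing hTDP1, seeded 400/well; qHTS titration format.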
The depositor's hits bear a star; u = inconclusive; x = not tested or not shown; [ ] = dose if it differs, or a comment. Unless noted, the call rests on the fitted dose curve; in most records, active means well fitted curve in the direction sought with a large enough effect; inconclusive means small, poorly fitted or top-dose-only effect, or another doubt; inactive means no such curve, though single readings can be large; an effect the other way counts as inactive or inconclusive. Potency means the concentration at half of the fitted maximal effect.

SMILES | DT40 TDP1 no CPT | ClpP mod | TDP1 inh | DT40 TDP1 CPT
COc1cc(C)c(CN2C[C@H](Sc3ccccn3)C[C@H]2C(=O)N(C)C)cc1C | u | x | x | -43.5%
CCC1CCCCN1c1cc(C)nc2cc(-c3cccc(C)c3)nn12 (configuration not stated) | 13µM* | 28.2µM* | -2.3% | u
CC(=O)C1=C(c2ccc(Cl)c(Cl)c2)N(C(C)=O)n2c(nnc2C2CCCCC2)S1 | -26.5% | -1.0% | -5.2% | u
O=C(CC1S/C(=N/N=C2CCCCCC2)NC1=O)Nc1ccc(Br)cc1F (configuration not stated) | 8.1% | -0.7% | 6.3% | -1.3%
COc1ccc(OCC(O)CNC(C)c2ccccc2)cc1 (configuration not stated) | u | -1.2% | x | u
Cc1cccc(N2CCN(C(=O)C(Cc3ccccc3)n3cccc3)CC2)c1C (configuration not stated) | 16.4µM* | -2.7% | 6.5% | 18.4µM*
O=C(Nc1ccccc1)C1=C[C@@H](C2CCCCC2)C[C@@H](OCc2ccc(CO)cc2)O1 | 23.1µM* | 0.2% | 3.8% | 18.4µM*
CC(C)N1CCSC1=S | 6.2% | u | x | 7.6%
Cc1ccc(C(=O)NNC(=S)NC(=O)c2ccc(Cl)cc2)cc1 | u | 3.0% | 7.9% | 16.4µM*
Cc1cccc(CNc2ccnc(-c3ccc(C(=O)N(C)C)cc3)n2)c1 | u | x | 9.3%[56.1 µM] | u
CCc1nc2c(OCc3ccc(Cl)cc3)cccn2c1N(C)C(=O)c1cccs1 | u | -0.2% | x | u
Cc1ccc(SCCNC(=S)Nc2ccc(C)c(C)c2)cc1 | u | -2.6% | -4.8% | u
O=C(Cn1ncc2c3ccccc3n(Cc3ccc(F)cc3)c2c1=O)N1CCN(c2ncccn2)CC1 | 16.4µM* | u | 6.8% | 18.4µM*
Cc1ccc(C2NC(c3ccc(C)cc3)C(C)C(=O)C2C)cc1 (configuration not stated) | u | -3.1% | -3.6% | u
COc1ccc(C(=O)c2c(C)c3cc(C)ccc3n2CC(O)CN2CCOCC2)cc1 (configuration not stated) | u | -3.3% | -2.6% | u
COc1ccc(Br)c2c1-c1nc(NC(=O)c3ccc(F)cc3)sc1C2 | u | -4.9% | -2.5% | u
CCOC(=O)CN[C@H]1CCC2C3CC=C4C[C@@H](O)CC[C@]4(C)C3CC[C@@]21C (some centres not stated) | u | 48.0% | 0.9% | u
c1ccc(-c2c[n+]3c(n2-c2ccccc2)SCC3)cc1 | 20.6µM* | x | 2.7% | u
Cn1c(SCc2cccc3ccccc23)nnc1-c1ccco1 | u | 1.2% | 3.3% | 13µM*
CCOc1ccc(NC(=O)C2CCN(C(=O)C3CC(=O)N(c4ccc(C)cc4)C3)CC2)cc1 (configuration not stated) | u | x | 12.3% | -20.2%
Cc1cc(N/N=C/c2ccc(Cl)cc2)nc(NCc2ccccc2)n1 | 8.2µM* | x | 8.1% | 20.6µM*
C/C=C(/C)C(=O)OC(C)(C)[C@@H]1Cc2c(ccc3ccc(=O)oc23)O1 | u | 4.1% | 1.3% | 18.4µM*
CCn1ncc(N(C)N)c(Cl)c1=O | -6.1% | x | 2.7% | -2.5%
c1ccc(-c2csc(CN3CCCCC3)n2)cc1 | u | x | x | -16.4%
C[C@H](CO)N1C[C@H](C)[C@@H](CN(C)S(=O)(=O)c2cn(C)cn2)Oc2cc(Br)ccc2S1(=O)=O | u | 1.8% | x | -1.0%
SMILES | DT40 TDP1 no CPT | ClpP mod | TDP1 inh | DT40 TDP1 CPT
O=C(c1ccc(S(=O)(=O)Cc2cc(F)ccc2F)c([N+](=O)[O-])c1)N1CCCCC1 | 23.1µM* | -1.3% | 0.0% | u
c1ccc(-c2noc(-c3cccnc3)n2)cc1 | 0.8% | -1.7% | 4.1% | -6.2%
COc1ccccc1CNC(=O)Cn1c(=O)ccc2cc(S(=O)(=O)N3CCCC3)ccc21 | -28.8% | -10.2% | 3.3% | -26.7%
Cc1cccc(C)c1OCc1nnc(SCC(=O)Nc2nccs2)n1-c1ccccc1 | 5.8µM* | -0.8% | 7.1% | u
O=C(NCCc1ccc(Cl)cc1)C(=O)NCC(c1ccco1)S(=O)(=O)c1ccccc1 (configuration not stated) | -8.8% | -0.6% | 0.0% | -9.5%
O=S1(=O)CC(O)C(N=Nc2c(O)n(Cc3ccccc3)c3ccccc23)C1 (configuration not stated) | 11.6µM* | 0.6% | x | 16.4µM*
Cc1nc2c(C(=O)N3CCN(c4ccccn4)CC3)cnn2c(C)c1Cc1cccc(Cl)c1 | 23.1µM* | -17.4% | 8.0% | u
O=C(Nc1ccc2oc(-c3cccnc3)nc2c1)c1ccc(-c2ccccc2)o1 | 9.2µM* | 4.2% | -3.1%[12.3 µM] | 11.6µM*
COc1cccc(/C=N\NC(=O)Cn2nnc3ccccc32)c1O | 2.91µM* | x | -2.5% | 3.66µM*
CCc1nc2c(OCc3ccc(Cl)cc3)cccn2c1N(C)C(=O)c1ccco1 | 20.6µM* | -3.0% | x | 16.4µM*
CCC(CC)C(=O)N(C)c1c(C)nc2c(OCc3ccc(C#N)cc3)cccn12 | 18.4µM* | -0.9% | x | u
CC(C)C1C(c2ccccc2)NC(c2ccccc2)CC1(O)c1ccc(F)cc1 (configuration not stated) | 14.6µM* | -1.0% | x | u
CC(=O)OCC1OC(OC2C[C@]3(C)C(CC(O)C4C([C@](C)(CCC=C(C)C)OC5OC(CO)C(O)C(O)C5O)CC[C@]43C)[C@@]3(C)CCC(O)C(C)(C)C23)C(O[C@@H]2OC(C)C(O)C(O)C2O)C(O)C1O (some centres not stated) | 36.2% | -1.8% | -1.0% | 2.7%
COc1ccccc1NC(=O)CSc1ncc2c(n1)-c1ccccc1N(Cc1ccccc1C)S2(=O)=O | u | -6.8% | 0.0% | u
CCCCCCc1ccc(N2C[C@H](CCCCC)[C@@H](CC(=O)NCc3ccccc3)C2=O)cc1 | 18.4µM* | -1.6% | x | 14.1µM*
O=C(CSCC(=O)N1CCOCC1)Nc1nc(-c2ccccc2)cs1 | -10.8% | x | x | -4.8%
O=C(CCl)N(c1ccccc1)c1c[nH]c2ccccc12 | 2.91µM* | -1.9% | x | 2.31µM*
